Values joined by “and” are separate entries in the source; they are usually repeats but may differ in a detail not shown here. Equal entries are not always repeated. Active and inactive are the calls of the source. No rule for the calls is given here.
tested on: Botulinum neurotoxin type F light chain protease (Clostridium botulinum); test: Clostridium botulinum type F light chain protease inhibitors, microsphere substrate cleavage, validation (AID 588459); details: multiplex microsphere protease substrate cleavage assay, flow cytometry; at 10 µM; hits give high values

SMILES | inhibition
CC(=O)C1=C(O)C(=O)OC1c1ccc(C)cc1 (centres undefined) | 9.7% (inactive)
CC1(C)OC2OC(C(=O)N/N=C/c3ccccc3F)C3OC(C)(C)OC3C2O1 (centres undefined) | 2.6% (inactive)
Cc1c(OCC(F)(F)F)ccnc1CS(=O)c1nc2ccccc2[nH]1 (centres undefined) | -1% (inactive)
COc1ccccc1N1C(=O)C2CC(C)=C(C)CC2C1=O (centres undefined) | -2.6% (inactive)
Cc1ccc2nc(N=C(N)N)nc(C)c2c1 | 3.2% (inactive)
CCOC(=O)c1c(O)c2c([nH]c1=O)CCCC2 | 2.3% (inactive)
COC(=O)c1sccc1NC(=O)Nc1ccccc1F | -1.2% (inactive)
O=C(NCC1CCCO1)c1ccc(OC2CCN(C(=O)C3CC3)CC2)cc1 (centres undefined) | 0.8% (inactive)
CC(C)CC(=O)OC1C(N2CCOCC2)c2c(ccc(/C=C/C(=O)N3CCOCC3)c2O)OC1(C)C (centres undefined) | 0.5% (inactive)
Cc1ccc(Nc2ncccc2C(=O)O)cc1C | 0.8% (inactive)
NCCc1cnc[nH]1 | 0.7% (inactive) and 3.1% (inactive)
N=c1ccn(CC(=O)NC(N)=O)c2ccccc12 | 3.3% (inactive)
CN1CCCN=C1COC(=O)C(O)(c1ccccc1)C1CCCCC1 (centres undefined) | -1.4% (inactive)
Cn1c(=O)c2c(ncn2CCO)n(C)c1=O | 1.2% (inactive)
CN(C)CCN(Cc1ccc(Cl)cc1)c1ccccn1 | -0.9% (inactive)
Cc1ncc(C(=O)O)c(C(=O)O)c1N | 0.4% (inactive)
COc1ccccc1C(=O)c1cc2ccc(O)cc2oc1=O | -0.4% (inactive)
CC(=O)O[C@]1(C(C)=O)CC[C@H]2[C@@H]3C[C@H](C)C4=CC(=O)CC[C@]4(C)[C@H]3CC[C@@]21C | 0.4% (inactive)
CCN(CC)c1ccc([C@H]2[C@@H]3CCCC[C@]3(O)CCN2CC(=O)NCc2ccco2)cc1 | -1.2% (inactive)
CC(=O)Nc1ccccc1C(=O)C(=O)Nc1ccccc1 | 2.1% (inactive)
CCc1ccc2oc(=O)cc(CN3CCC(C)CC3)c2c1 | 5.5% (inactive)
C#C[C@]1(O)CC[C@H]2[C@@H]3CCc4cc(OC5CCCC5)ccc4[C@H]3CC[C@@]21C | -0.9% (inactive)
Cc1ccccc1NC(=O)NCCc1c[nH]c2ccccc12 | -1.9% (inactive)
CCCCCCCC(=O)OCC(=O)[C@@]1(O)CC[C@H]2[C@@H]3CCC4=CC(=O)CC[C@]4(C)[C@H]3[C@@H](O)C[C@@]21C | -3.8% (inactive)

Source: PubChem BioAssay
